{"source": "PubChem BioAssay AID802", "about": "(Columbia University Molecular Screening Center, 2007)", "note": "Hit rate of the full screen: of about 95,000 compounds, about 460 (0.48%) were called active.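 Rule for the calls: active = inhibition above the batch mean plus 3 SD, with images confirmed as a hit by eye (cut at about 37% in these data); inconclusive = inhibition above that limit but hit not confirmed in images; inactive = inhibition not above that limit.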 Many of the other results were omitted from the sample, so actives are more common in it than they were.", "data": [{"experiment": "blockers of endothelial VCAM-1 upregulation by TNFa – imaging, HUVEC, TNFa stimulus, immunofluorescence, primary screen (AID 802);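 note: 0% = TNF-stimulated DMSO wells and 100% = unstimulated control wells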", "conditions": "HUVEC TNFa-induced VCAM-1 immunofluorescence, high-content imaging; at 2 µM; active compounds read high", "values": [{"compound": "COc1ccc(/C=N\\NC(=O)c2sc(N)nc2C)cc1OC", "inhibition": "-10.1% (inactive)"}, {"compound": "COC(=O)C1C(=O)c2c([nH]c(C(=O)OCCSC)c2C)CC1C", "note": "(centres undefined)", "inhibition": "1.9% (inactive)"}, {"compound": "CCc1nnc(NC(=O)CSc2nc3ccccc3c(=O)n2CCCOC)s1", "inhibition": "1.6% (inactive)"}, {"compound": "CC(=O)c1cccc(NC(=O)C2CCCN2S(=O)(=O)c2cccc3nsnc23)c1", "note": "(centres undefined)", "inhibition": "-0.5% (inactive)"}, {"compound": "O=C(Nc1ccccc1)c1nnsc1S(=O)(=O)c1ccc(Cl)cc1", "inhibition": "59.3% (active)"}, {"compound": "O=C(NC(Nc1nc2ccc([N+](=O)[O-])cc2s1)(C(F)(F)F)C(F)(F)F)c1ccccc1", "inhibition": "88.1% (active)"}, {"compound": "Cc1cccc(N2CCN(S(=O)(=O)c3ccc4[nH]c(=O)c(=O)[nH]c4c3)CC2C)c1", "note": "(centres undefined)", "inhibition": "3.1% (inactive)"}, {"compound": "Cc1cc(C)c2cc(CN(Cc3nnnn3Cc3ccc(F)cc3)C3CCCC3)c(=O)[nH]c2c1", "inhibition": "1.5% (inactive)"}, {"compound": "Nc1cc(=O)nc(SCc2ccccc2)n1Cc1ccco1", "inhibition": "95% (active)"}, {"compound": "O=C(/C=C/c1ccco1)Nc1ccc(Oc2ccccc2)cc1", "inhibition": "6.5% (inactive)"}, {"compound": "CCOC(=O)c1c(NC(=S)Nc2ccccc2)sc2c1CCN(C)C2", "inhibition": "12.8% (inactive)"}, {"compound": "O=C(O)c1ccccc1-c1ccccc1C(=O)Nc1cccc2ccccc12", "inhibition": "7.4% (inactive)"}, {"compound": "CCCSC(=S)NC1CCS(=O)(=O)C1", "note": "(centres undefined)", "inhibition": "4.3% (inactive)"}, {"compound": "O=C(Nc1ccccc1)c1ccc2nsnc2c1", "inhibition": "-11.1% (inactive)"}, {"compound": "C=CCn1c(N)c(C(=O)OCC(C)C)c2nc3ccccc3nc21", "inhibition": "94.4% (active)"}, {"compound": "Cc1ccc(-n2ncc3c(Nc4cccc(C(=O)O)c4)ncnc32)cc1", "inhibition": "-17% (inactive)"}, {"compound": "Cc1cc(NC(=O)CS(=O)(=O)c2cn(C)c3ccccc23)no1", "inhibition": "28.9% (inactive)"}, {"compound": "Cc1ccccc1N1CCN(CCCOc2ccc3c(C)cc(=O)oc3c2)CC1", "inhibition": "-7.7% (inactive)"}, {"compound": "O=C(N/N=C\\c1ccc(-c2ccc(Cl)c(Cl)c2)o1)C(=O)N1CCCC1", "inhibition": "-4.3% (inactive)"}, {"compound": "CCOC(=O)Cc1csc(NC(=O)CSc2nnc(-c3cccnc3)n2Cc2ccco2)n1", "inhibition": "15.6% (inactive)"}, {"compound": "Oc1ccccc1/C=N/n1c(-c2cccs2)n[nH]c1=S", "inhibition": "-7.1% (inactive)"}, {"compound": "CCOC(=O)C1(S(=O)(=O)c2ccccc2)CCN(Cc2ccccc2)CC1", "inhibition": "-5.9% (inactive)"}, {"compound": "Cc1cc(NC(=O)CSc2nc(C(C)C)nc3sc4c(c23)CCC(C)C4)no1", "note": "(centres undefined)", "inhibition": "18.6% (inactive)"}, {"compound": "COc1ccc(N2CCN(Cc3cc(=O)oc4ccc5ccccc5c34)CC2)cc1", "inhibition": "9.8% (inactive)"}, {"compound": "CCCCCCC12CCC(C(=O)O)(CC1)CC2", "inhibition": "25.1% (inactive)"}, {"compound": "CCOC(=O)N1CCN(C(=O)COc2ccc(Br)cc2)CC1", "inhibition": "-1.9% (inactive)"}, {"compound": "CC(C)CNC(=S)NNC(=O)c1nn(C)cc1Cl", "inhibition": "5.2% (inactive)"}, {"compound": "CC(=O)c1cccc(S(=O)(=O)N2CCC(n3nnc4cc(F)ccc43)CC2)c1", "inhibition": "54.7% (active)"}, {"compound": "COCCNS(=O)(=O)c1cc(Br)ccc1OC", "inhibition": "-35.9% (inactive)"}, {"compound": "Cc1cccc(S(=O)(=O)CC(=O)Nc2nc(-c3ccccc3)cs2)c1", "inhibition": "-5.3% (inactive)"}, {"compound": "COc1ccccc1/C=C/C1=NC(=C\\N(C)C)/C(=O)O1", "inhibition": "5.1% (inactive)"}, {"compound": "C/C(=C\\C(=O)c1cccnc1)Nc1ccc(C)c(C)c1", "inhibition": "89.1% (active)"}, {"compound": "CCOc1ccccc1NC(=O)c1cccnc1", "inhibition": "-0.4% (inactive)"}, {"compound": "Cc1cc(C(=O)CSc2nc(N)cc(=O)[nH]2)c(C)n1CCc1ccc(Cl)cc1", "inhibition": "16.5% (inactive)"}, {"compound": "Cc1ccc(SCC(=O)c2cc(C)c(OC(=S)N(C)C)c(C)c2)cc1", "inhibition": "8.8% (inactive)"}, {"compound": "C=CCNC(=S)NNc1ncnc2sc3c(c12)CC(C)(C)OC3", "inhibition": "27.9% (inactive)"}, {"compound": "COc1cccc(CNc2nc3nc4c(c(=O)n3[nH]2)CCC4)c1", "inhibition": "15.2% (inactive)"}, {"compound": "C=CCOC(=O)C1=C(C)NC(C)=C(C(=O)OCC=C)C1c1cccs1", "inhibition": "3.8% (inactive)"}, {"compound": "CN(C)c1ccnc(Oc2ccc(F)cc2)c1C#N", "inhibition": "-15.3% (inactive)"}, {"compound": "FC(F)(F)c1cc(-c2ccco2)nc(NCc2ccc(Cl)cc2)n1", "inhibition": "9.6% (inactive)"}, {"compound": "COc1ccc(C(=O)NN(C)c2nc(-c3ccccc3)cc(C)c2S(C)(=O)=O)cc1", "inhibition": "16.7% (inactive)"}, {"compound": "COCCn1c(SCc2nnc(-c3ccc(OC)c(OC)c3)o2)nc2sc3c(c2c1=O)CCC3", "inhibition": "-4.9% (inactive)"}, {"compound": "O=C(Nc1ccccc1)c1ccc2c(c1)OCO2", "inhibition": "-10.7% (inactive)"}, {"compound": "CCn1c(SCC(=O)Nc2ccc(S(=O)(=O)Nc3onc(C)c3C)cc2)nnc1-c1ccccc1", "inhibition": "6.4% (inactive)"}, {"compound": "CCc1cc(C(c2ccccc2OC)N2CCOCC2)c(NC(=O)c2ccccc2)s1", "note": "(centres undefined)", "inhibition": "3.5% (inactive)"}, {"compound": "CCCNC(=O)NCc1ccc(N2CCCC2=O)cc1", "inhibition": "3.5% (inactive)"}, {"compound": "Cc1ccoc1C(=O)Nc1cccc(Oc2ccccc2)c1", "inhibition": "-7.5% (inactive)"}, {"compound": "O=C1Cc2ccccc2Sc2ccc(Cl)cc21", "inhibition": "10% (inactive)"}, {"compound": "Cc1ccc(-c2nn(C(C)(C)C)c3ncnc(N)c23)cc1", "inhibition": "40.8% (active)"}, {"compound": "O=C(Nc1cc2c3c(c1)C1CCCC1CN3CC1CCCC21)c1ccc([N+](=O)[O-])cc1", "note": "(centres undefined)", "inhibition": "3% (inactive)"}, {"compound": "COc1ccc(OC)c(/C=N/NC(=O)CSc2nnc(C)n2-c2ccccc2)c1", "inhibition": "0.9% (inactive)"}, {"compound": "O=C(NCCCN1CCOCC1)c1cnn2c(-c3ccccc3)cc(-c3ccccc3)nc12", "inhibition": "12% (inactive)"}, {"compound": "Cn1c(NN)nc2sc3c(c2c1=O)CCC3", "inhibition": "27.5% (inactive)"}, {"compound": "CCOC(=O)N1CCN(C(=O)CSc2ccc(Cl)cc2)CC1", "inhibition": "-18.1% (inactive)"}, {"compound": "CCOc1ccccc1N=C1NC(=O)CS1", "inhibition": "-6.9% (inactive)"}, {"compound": "O=S(=O)(/N=C(/Nc1ccccn1)c1ccccc1)c1ccc(Cl)cc1", "inhibition": "0.3% (inactive)"}, {"compound": "CC1CCN(S(=O)(=O)c2ccc(S(=O)(=O)NCc3ccco3)cc2)CC1", "inhibition": "-20.1% (inactive)"}, {"compound": "CC(CCc1ccccc1)NC(=O)c1ccc(Br)o1", "note": "(centres undefined)", "inhibition": "95.4% (active)"}, {"compound": "COc1ccc(C(=O)Nc2nc(-c3ccc(S(=O)(=O)N4CCOCC4)cc3)cs2)cc1", "inhibition": "-4.5% (inactive)"}, {"compound": "Cc1cc(-c2ccccc2)nc(N2CCC(C(=O)NC34CC5CC(CC(C5)C3)C4)CC2)n1", "inhibition": "-5.8% (inactive)"}, {"compound": "CCOc1cccc(C(=O)Nc2nnc(-c3cccs3)s2)c1", "inhibition": "-0.3% (inactive)"}, {"compound": "O=C(Cn1ccc([N+](=O)[O-])n1)NCc1cccs1", "inhibition": "7.9% (inactive)"}, {"compound": "Cc1ccc2c(c1)-c1c(ssc1=S)C(C)(C)N2C(=O)CN1C(=O)c2ccccc2C1=O", "inhibition": "-19.4% (inactive)"}, {"compound": "O=S(=O)(Cc1cc(Sc2ccccc2)nc(-c2ccccc2)n1)c1ccccc1", "inhibition": "-28.4% (inactive)"}]}]}
